From ChEMBL document CHEMBL4513216, “Probing the Open Global Health Chemical Diversity Library for Multistage-Active Starting Points for Next-Generation Antimalarials” (ACS Infect Dis, 2020)
The campaign covered roughly 69,000 compounds. About 8,600 (12%) showed an effect of 50% or more. For the sample, strong results were picked, then their nearest neighbours and some compounds at random.

system: Plasmodium berghei; assay: Screen against P. berghei liver stage (PbLuc), transformed with Luciferase, at 10uM; type: functional, HepG2; details: tested at 10 uM

Structure (SMILES) | INHIBITION [%]
Cc1ccc(CN2CCC3(CC(=O)N(c4ccc5c(c4)OCO5)C3)C2)o1 (stereo not drawn) | 69.5
CN(C)CCOCC1CN(C(=O)c2ccnnc2)Cc2ccnn2C1 (stereo not drawn) | 39.8
O=C1OCCN1C1CCN(Cc2cc3n(n2)CCCNC3)CC1 | -78.3
COCCN(C(=O)c1cnccn1)c1nc2c(s1)CCc1c-2cnn1C | 11.1
CC(=O)Nc1nc(C(=O)N2CCCCC2Cn2cccn2)cs1 (stereo not drawn) | -27.8
COc1cc(C(C)=O)ccc1OCC(=O)c1cccn1C | 41.3
CCOC1COC2(CCN(Cc3cccnc3OC)CC2)C1 (stereo not drawn) | 18.6
CC(C)c1nnc2ccc(N3CCCC(C(=O)Nc4nccs4)C3)nn12 (stereo not drawn) | 29
CC(C)N1CCCCC1CCn1cnc2cc(C(F)(F)F)ccc2c1=O (stereo not drawn) | 47.9
CCc1nc(CN2CCCN(C(=O)CC(F)(F)F)CC2)cs1 | -19.4
Cc1ncncc1C(=O)N1CCCC(n2ccnc2C)C1 (stereo not drawn) | -20.1
Cc1ccc(C)c2c(O)cc(CN3CCC(=O)NCC3C)nc12 (stereo not drawn) | 3.69
Cc1nc(CN(C)Cc2nc(-c3sccc3C)oc2C)no1 | 56.3
COC(=O)CSc1nnc(CCNC(=O)OC(C)(C)C)o1 | 52.5
O=C(c1cnc2ccccn12)N1CCCC(c2ccn[nH]2)C1 (stereo not drawn) | -0.71
CNC(=O)c1ccc(C2CCCN(C(=O)c3c(C)noc3C)C2)nc1 (stereo not drawn) | 17.1
CCCn1cc(-c2cc(-c3c[nH]cn3)c(C#N)c(N)n2)c(C)n1 | -8.47
CCc1ccc(CN2CCN(c3ncc(Cl)cn3)CC2)nc1 | 50.1
CC(C)(C)c1nnc2n1C(C(=O)N1CCOCC1)CC2 (stereo not drawn) | -3.93
CS(=O)(=O)N1CCC(NC(=O)COc2ccc3ccccc3c2)CC1 | 33.3
NCC(=O)N1CCC2(CC1)CN(C(=O)Cc1ccc(Cl)cc1)CCO2 | -26.3
Cn1cc(C2COC3(CCN(C(=O)c4ccccn4)CC3)C2)cn1 (stereo not drawn) | 42.7
O=C(NC1CC1)C1CCc2nnc(-c3cccnc3)n21 (stereo not drawn) | 47.4

Structure (SMILES) | INHIBITION [%]
CCN1CC(COC(=O)c2cc(Br)ccc2F)CC1=O (stereo not drawn) | 8.4
Cc1ccc(OCCN(C)C(=O)CCCC(N)=O)c(C)c1 | -7.65
CCc1nc(Cn2c(=O)n(C)c3ccccc32)no1 | 45.2
CC(=O)N1CCCC1c1csc(Nc2cnccn2)n1 (stereo not drawn) | 13.5
OCCN1CCN(Cc2coc(-c3ccc(Cl)cc3)n2)CC1 | 11.6
CCN(CC(=O)NC)S(=O)(=O)c1cnc2c(c1)c(C)nn2C | 12.7
COC(=O)NCC(=O)N1CCCn2nc(CN3CC[C@H](F)C3)cc2C1 | 59.1
Cc1ccc(NCc2nc3n(n2)CCCCC3)c(C)c1 | 2.69
Cn1nccc1CNC(=O)Cn1nc(C(F)(F)F)cc1C1CC1 | 1.11
Cc1ccc(CNC2CCN(CCc3ccncc3)CC2)cc1C | 15.1
COCC(NC1CCN(CC(C)C)CC1)c1ccnn1C (stereo not drawn) | -1.49
CN1[C@@H]2CC[C@H]1CN(C(=O)CCc1csc(N)n1)CC2 | 50.3
CC(C)Cc1ccc(S(=O)(=O)NCCCN2CCNC(=O)C2)cc1 | -20.3
C[C@]1(O)CN(CCO)CC[C@@H]1Oc1cccc(F)c1 | 59
CCOC(=O)N1CCN(C(=O)c2sc(-c3ccc(F)cc3)nc2C)CC1 | 18.8
COc1cc(N2CC[C@@H]3O[C@H](C(=O)NCC4CC4)C[C@@H]32)ncn1 | -22.1
Cc1ccc(CNC2CCCc3c2cnn3Cc2ccccc2)s1 (stereo not drawn) | 60.9
Cc1ccc(C(=O)N2CC[C@@H]3[C@H]2CCC(=O)N3CCN(C)C)cn1 | 79.2
CC(C)N1CCN(C(=O)c2ccccc2NCc2cccnc2)CC1 | -9.31
O=C(CC1CC1)N[C@@H]1CN(Cc2ccc(F)cc2)C[C@@H]2CCCO[C@@H]21 | -6.23
Cc1noc(C)c1CN1CCC2(CC1)NC(=O)CC2c1cnn(C)c1 (stereo not drawn) | 12.5
Cc1cnn(CCC(=O)N2CCCN(c3nc(C)cs3)CC2)c1 | 17.4
CNC(=O)NC(=O)CN1CCCC(Cc2ccccc2OC)C1 (stereo not drawn) | -43.6

Structure (SMILES) | INHIBITION [%]
O=C(CNCc1ccccc1Cn1cccn1)Nc1cnccn1 | 38.5
CN(Cc1cncnc1)[C@H]1CN(C(=O)c2ccc[nH]2)[C@@H]2CCCO[C@@H]21 | 58.4
Cc1nc(Cn2c3c(ccc2=O)CCN(CC2CCC2)CC3)cs1 | -18.5
Cc1n[nH]c2c1C(c1ccc(Br)cc1)SCC(=O)N2 (stereo not drawn) | 61.8
CC(C)c1nc2c(n1C)CCN(Cc1nc(-c3ccoc3)no1)C2 | 25.6
O=C(c1cncs1)N1CCC(Cc2cnc3[nH]ccc3c2)CC1 | 64.1
O=C1CC2(CCN(C(=O)c3cccc(Cl)c3)CC2)CN1 | 55.7
CCc1nc(N2CCCC(CO)(CCOC)C2)ncc1C (stereo not drawn) | -1.83
CC(C)N1CCC(C(=O)NC[C@H]2CCc3ccccc3O2)CC1 | 61.5
O=C(CCc1ccc2c(c1)CCO2)Nc1nnn[nH]1 | 28.6
CC(C)Nc1nc2c(cc1C(=O)NCC1CC1)CCN(S(C)(=O)=O)CC2 | -39.1
Cn1cc(I)c(C(=O)NC2CCCC2)n1 | -13.2
CN(CCNC(=O)c1ccnc(-n2ccnc2)c1)C1CC1 | -3.83
CCS(=O)(=O)N1CCC2(CN(C(=O)c3cn(C)cn3)C2)C1 | -28.2
COCCOc1ccccc1CNCC1COC2(CCCC2)O1 (stereo not drawn) | 81.5
Cc1nn(C)c(C)c1CC(=O)N1CCC(Nc2cccnn2)CC1 | 53.5
Cn1c2c(ccc1=O)CC(Nc1ncc(F)cn1)CC2 (stereo not drawn) | -89
CC(C)(C)C(O)CN1CCN(C(=O)c2ccc3c(c2)COC3)CC1 (stereo not drawn) | 31.8
CC(C)CC(C)NC1CCN(c2cccc(-c3cscn3)c2)CC1 (stereo not drawn) | 34.1
CCS(=O)(=O)c1nnc([C@@H](N)Cc2ccccc2)o1 | 11.6
CN1CCC(c2cccc(NCc3ccncc3)n2)CC1 | -2.09
Cc1cnn(CC2CCCCN2C(=O)c2ccc3[nH]cnc3c2)c1 (stereo not drawn) | 5.7
